Hit rate of the full screen: of about 330,000 compounds, about 1,400 (0.42%) were called active. The sample as a whole holds a higher share of actives than the screen did. Unmarked numbers belong to inactive results.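 Rule for the calls: active = plate passing quality check with inhibition over a set limit, or well fluorescence over plate mean plus 4 SD; inactive = the rest.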

One may read the inhibition as the change of the read-out against control, counted positive when it falls.

A short description of this experiment: inhibitors of Candida efflux pumps in yeast, primary screen, S. cerevisiae, Nile Red, multiplex (AID 485275).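 Note: Nile Red retained in pooled yeast measured as flow cytometry median fluorescence; 0% = buffer negative control and 100% = Enniatin B positive control; higher means more Nile Red kept so more efflux inhibition.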 Particulars: S. cerevisiae Candida pump triplex, at 10 µM, active compounds read high.
On to `CC1CC(=NNC(=O)C2COc3ccccc3O2)CC(C)(C)C1` (stereo unspecified), for which the inhibition was -0.31%.
Under `Cc1ccc(NC(=O)COC(=O)C2C3CC4OC(=O)C2C4C3)cc1Cl` (stereo unspecified) stands 0.04%.
Under `Cc1c(CCOC(=O)CC23CC4CC(CC(C)(C4)C2)C3)sc[n+]1Cc1ccc([N+](=O)[O-])cc1` stands 0.61% (active); under `CC1CCN(C(=O)CCc2nnc3ccc(NCc4ccco4)nn23)CC1`, 0.1%; under `CC(C)c1nnc(NC(=O)C2CCCN2S(=O)(=O)c2ccc(Cl)cc2)s1` (stereo unspecified), -0.16%.
Consider `O=C(NN1C(=O)C2CCCCC2C1=O)c1ccco1` (stereo unspecified), for which the inhibition was -0.1%.
`Cc1cc(C)c2[nH]c(=O)c(C(c3nnnn3Cc3ccc4c(c3)OCO4)N3CCCC3)cc2c1` (stereo unspecified): the inhibition was 1.06% (active).
As for `COc1cc(CNc2ncn[nH]2)ccc1OCc1ccccc1C`, the inhibition is 0.06%.
Take `Cc1nc2c(C(=O)NCc3ccc4c(c3)OCO4)c[nH]n2c(=O)c1Cc1ccccc1F`: the inhibition was 0.63% (active).
For the molecule `CCOC(=O)C1(Cc2cccc(OC)c2)CCCN(C(=O)CCSC)C1` (stereo unspecified), the inhibition was 0.41%.
As to `CC(C)(C)OC(=O)N1CCC(C(=O)NNC(=O)c2ccc(Cl)cc2Cl)CC1`, the inhibition is -0.04%.
Turning to `COc1ccc(/C=C/C(=O)OCC(=O)Nc2cccc(Oc3ccccc3)c2)c(OC)c1`, the inhibition is -0.02%.
Take `CSCCC(NC(=O)c1ccccc1)C(=O)N1CCCCCCC1` (stereo unspecified): the inhibition was 0.05%.
Turning to `C=CCC[C@H](Cc1ccc(F)cc1)C(=O)OC[C@@H](Cc1c[nH]c2ccccc12)NC(=O)[C@H](CC=C)CC(=O)N[C@H](CO)Cc1ccccc1`, the inhibition was -0.27%.
For `CCn1ncc(C2=NOC(C(=O)Nc3ccccc3C(=O)OC)C2)c1C` (stereo unspecified), the inhibition was -0.18%.
As to `O=C(O)c1cc(Cl)c(Cl)cc1C(=O)Nc1cccc2ncccc12`, the inhibition was -0.06%.
Take `CC(/C=N/NC(=O)c1cc(-c2ccc3ccccc3c2)n[nH]1)=C\c1ccco1`: the inhibition is 0.5% (active).
With `Cn1c(=O)c2c(nc(N3CCCCCC3)n2CC(O)COc2ccc(Cl)cc2)n(C)c1=O` (stereo unspecified), the inhibition is 0.11%.
With `O=c1oc2ccccc2c(NC2CCCCC2)c1NS(=O)(=O)c1ccc(Cl)cc1`, the inhibition is -0.01%.
Regarding `C/C(N)=C(/C#N)C(=O)COC(=O)c1cc(-c2ccccc2)nc2ccc(Br)cc12`, the inhibition is 0.06%.
In the case of `O=C(CCc1c[nH]c2ccccc12)NCCOc1ccccc1`, the inhibition was -0.08%.
On to `Cc1cc(C)cc(NC(=O)C(OC(=O)c2ccc(O)cc2)c2ccccc2)c1` (stereo unspecified), for which the inhibition is 0.91% (active).
In the case of `COc1cccc(NC(=O)CN(C)C(=O)/C=C/c2cc(OC)ccc2OC)c1`, the inhibition is 15.2% (active).
On to `Cc1ccc(C(=O)Nc2ccccc2-c2ccccc2)cc1S(=O)(=O)Nc1ccccc1`, for which the inhibition is 0.01%.
`Cc1ccccc1NC(=O)CSC(=O)c1ccccc1`: the inhibition was -0.08%.
Regarding `O=C(CNCc1ccc(F)cc1)Nc1ccccc1-c1ccccc1`, the inhibition is -0.07%.

For the origin of these results see PubChem BioAssay AID485275 (NMMLSC, 2010).
